Test results taken from PubChem BioAssay (NCATS).
Inconclusive results are not listed. Activity calls are given as the source filed them. Unless noted, calls follow the shape of the dose curve; as a rule, active = well fitted curve in the direction sought with a large enough effect; inconclusive = small, poorly fitted or top-dose-only effect, or another doubt; inactive = no such curve, though single readings can be large; an effect the other way counts as inactive or inconclusive.

How the values were obtained:
[1] = High Content Imaging Cell-Based qHTS for Inhibitors of the mTORC1 Signaling Pathway in MEF Cells (AID 2667);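 also: Tsc2-/- p53-/- MEFs stably re-expressing wild-type Tsc2 exposed 24 h; series mostly up to about 38 µM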
Outline: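 Read-out is the share of phospho-rpS6-positive cells per well, from Hoechst-normalized Alexa-488 Ser235/236 staining imaged on IN Cell. Cells: WT Tsc2-expressing Tsc2-/-, p53-/- MEFs exposed to compound for 24 hrs.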

[2] = Validation screen for small molecules that induce DNA re-replication in MCF 10A normal breast cells (AID 463097); also: nearly all actives have a fitted effect of over 60% in size
Outline: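 Read-out is Hoechst total nuclear intensity by fluorescence scanning imager, flagging increased high-DNA-content nuclei. Compounds were incubated with MCF 10A cells for 48 hr (37 C, 5% CO2) before 40 min staining.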

[3] = molecular target: Ubiquitin carboxyl-terminal hydrolase 2 (Homo sapiens) (UniProt O75604); assay: qHTS Validation Assay for Inhibitors of Ubiquitin-specific Protease USP2a Using CHOP2 as the Reporter (AID 463106)
Outline: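 Fluorescence read-out at Ex 485nm/Em 531nm after 60min RT, following addition of 25nM Ub-CHOP2 plus 25nM reporter substrate to USP2 core (10nM) pretreated 30min with compound. Data normalized to NEM full inhibition; concentration-response curves fitted.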

[4] = molecular target: DNA polymerase III PolC-type (Bacillus subtilis (strain 168)) (UniProt P13267); assay: qHTS Validation Assay for the Inhibitors of DNA Replication in Gram-Positive Bacteria (AID 485295);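 also: reconstituted holoenzyme with PolC plus beta clamp SSB and primase; PicoGreen fluorescence of double-stranded DNA made on primed circular M13 template; series mostly up to about 57 µM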
Outline: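 Double-stranded DNA product detected by PicoGreen fluorescence after EDTA quench. Compound incubated with B. subtilis holoenzyme (PolC, beta subunit, SSB, primase) before substrate addition; primed replication of M13Gori with dNTPs and NTPs at room temperature; DMSO defines 0% inhibition.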

[5] = molecular target: Tumor susceptibility gene 101 protein (Homo sapiens) (UniProt Q99816); assay: qHTS Validation Assay for Iinhibitors of HIV-1 Budding by Blocking the Interaction of PTAP/TSG101 (AID 485342; calls by dose curve)
Outline: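 Fluorescence polarization of 50 nM FITC-PTAP peptide bound to 10 uM Tsg101 binding domain was read after 20 min room-temperature incubation with compounds, in 10 mM HEPES pH 7.5, 0.15 M NaCl, 0.01% Tween 20.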

[6] = qHTS Validation Assay to Find Inhibitors of Chronic Active B-Cell Receptor Signaling (AID 485345; active = well fitted curve in the direction sought with a large enough effect in the main read-out, with a control signal flat, not every such curve was filed as active)
Outline: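 TMD8 ABC-DLBCL cells stably carrying doxycycline-inducible IkappaBalpha–green luciferase fusion plus unfused red luciferase; compounds 46 uM to 3 nM, 4 h at 37C with doxycycline. Corrected green/red luminescence ratio normalized to 10 uM MG-132 and basal cell wells; curves fitted.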

[7] = molecular target: Beta-2 adrenergic receptor (Homo sapiens) (UniProt P07550); assay: qHTS validation assay of beta-arrestin-biased ligands of beta2-adrenergic receptor (AID 485366)
Outline: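 Screening used a titration range of up to 46 microM in a beta-arrestin recruitment Tango luciferase assay. Cells in 1% FBS medium were treated 18 hr at 37 degrees C, and luminescence was normalized to %Activity.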

[8] = molecular target: ATP-dependent 6-phosphofructokinase (Trypanosoma brucei brucei) (UniProt O15648); assay: qHTS Validation Assay to Find Inhibitors of T. brucei phosphofructokinase (AID 485368); settings: outcome: dose series up to 57.5 µM
Outline: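 PFK-generated ADP was measured after 45 min at room temperature using ADP-Glo. The reaction contained 0.5 mM F6P and 0.1 mM ATP.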

[9] = molecular target: Thioredoxin reductase 1, cytoplasmic (Rattus norvegicus) (UniProt O89049); assay: qHTS Assay for Substrates of Mammalian Selenoprotein Thioredoxin Reductase 1 (TrxR1) (AID 488772);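 also: series mostly up to about 57 µM; a drop in NADPH fluorescence below the no-compound background marks a TrxR1 substrate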
Outline: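 In this dual-purpose format, potential substrates are identified from the first fluorescence read after selenite addition, not from the 8-minute delta. Rat enzyme is preincubated with NADPH and then with compound at ~22 deg C.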

[10] = molecular target: Thioredoxin reductase 1, cytoplasmic (Rattus norvegicus) (UniProt O89049); assay: qHTS Assay for Inhibitors of Mammalian Selenoprotein Thioredoxin Reductase 1 (TrxR1) (AID 488773); settings: Potency: inhibition;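 also: drop in NADPH fluorescence over an 8 min run after selenite addition; series mostly up to about 57 µM; nearly all actives have a fitted effect of over 40% in size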
Outline: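 Inhibition is scored from the loss of NADPH fluorescence between first and last reads of an 8-min kinetic run. Selenite (400 uM) was the substrate, added after 15 min compound preincubation at room temperature.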

[11] = molecular target: Flap endonuclease 1 (Homo sapiens) (UniProt P39748); assay: qHTS Validation Assay for the Inhibitors of Human Flap endonuclease 1 (FEN1) (AID 488816)
Outline: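 Enzyme reagent 10 nM; cpds pinned; 15 min RT preinc.; substrate 50 nM final; reads t=0 and 15 min; no-enzyme buffer wells as neg. control; normalized data, 4-parameter Hill fit.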

[12] = molecular target: M-phase phosphoprotein 8 (Homo sapiens) (UniProt Q99549); assay: qHTS Validation Assay for Inhibitors for MPP8 Chromodomain Interactions with Methylated Histone Tails (AID 488949);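 also: AlphaScreen signal from MPP8 chromodomain bound to biotinylated H3K9me3 peptide; top concentration of the series differs between compounds; nearly all actives have a fitted effect of over 55% in size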
Outline: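 AlphaScreen proximity signal from streptavidin donor and Ni-chelate acceptor beads (10 ug/mL each) reported binding of MPP8 to trimethyl-K9 H3(1-18) peptide, both at 50 nM. The complex formed 30 min before a 30 min compound exposure at room temperature, in PBS pH 7.4.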

[13] = molecular target: Chromobox protein homolog 1 (Homo sapiens) (UniProt P83916); assay: qHTS Validation Assay for Inhibitors of HP1-beta Chromodomain Interactions with Methylated Histone Tails (AID 488953);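 also: loss of AlphaScreen luminescence from HP1-beta binding biotinylated H3K9me3 peptide; series mostly up to about 110 µM; nearly all actives have a fitted effect of over 50% in size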
Outline: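 Compounds pinned into a preassembled complex of HP1-beta and trimethyl-K9 histone H3(1-18) biotin peptide (50 nM each; PBS pH 7.4, 0.01% Tween-20). After 30 min, bead-based AlphaScreen detection followed.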

[14] = molecular target: Methanococcus maripaludis chaperonin (MmCpn) (UniProt Q6LX38); assay: High-Throughput Screening for Modulators of Cytosolic Chaperonin Activity: MmCpn Primary Screen (AID 488978);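 also: 50 nM MmCpn enzyme hydrolysing 30 µM ATP at 37 °C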
Outline: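 ATPase activity of 50 nM MmCpn was assayed with 30 uM ATP, 10 minutes at 37C, after a 5 min compound preincubation at room temperature. ADP production was read as HTRF emission at 590 and 665 nm.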

[15] = molecular target: Transient receptor potential cation channel subfamily V member 1 (Homo sapiens) (UniProt Q8NER1); assay: HTS Assay for Compounds that Act as Enhancers of the Vanilloid Receptor 1 (AID 488979)
Outline: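 TRPV1 cells loaded with Fluo-8 calcium dye; compound added and Ca2+ signal (ex 480/em 520 nm) followed 3 min, then capsaicin at EC20 added and read 2 more min to detect enhancement.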

[16] = molecular target: D(1A) dopamine receptor (Homo sapiens) (UniProt P21728); assay: HTS Assay for Allosteric Agonists of the Human D1 Dopamine Receptor: Primary Screen for Agonists (AID 488981)
Outline: (§1)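 Tetracycline-induced HEK293 Trex D1 cells with forced coupling to calcium, loaded with no-wash calcium dye; kinetic fluorescence read 180 s after compound addition for agonism, then a further 180 s after an EC20 dopamine challenge for potentiation.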

[17] = molecular target: D(1A) dopamine receptor (Homo sapiens) (UniProt P21728); assay: HTS Assay for Allosteric Agonists of the Human D1 Dopamine Receptor: Primary Screen for Antagonists (AID 488983);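 also: calcium flux response to an EC80 dopamine challenge measured with no-wash dye; nearly all actives have a fitted effect of over 65% in size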
Outline: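 In this primary screen, compounds are applied to calcium-dye-loaded HEK293 T-REx cells with force-coupled D1 expression induced overnight at 30 C. An EC80 of dopamine follows the 180 s compound phase, and calcium is monitored for a further 180 s.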

[18] = Cytometry Cell-Based qHTS for Inhibitors of the mTORC1 Signaling Pathway in MEF cells (AID 2668);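 also: Tsc2-/- p53-/- mouse embryonic fibroblasts stably re-expressing wild-type Tsc2; percent cells positive for phospho-rpS6 Ser235/236 relative to propidium iodide stain; series mostly up to about 38 µM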
Outline: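 Phospho-rpS6 (Ser235/236) immunofluorescence over PI signal, scored as % positive cells using thresholds from 7.5 nM rapamycin and DMSO wells, after 24 h compound exposure of WT-Tsc2-rescued Tsc2-/-, p53-/- MEFs. PI cell count recorded for viability.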

[19] = molecular target: Thyrotropin receptor (Homo sapiens) (UniProt P16473); assay: qHTS Assay for Antagonists of the Thyroid Stimulating Hormone Receptor (AID 488980); also: series mostly up to about 58 µM
Outline: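 Inhibition of cAMP raised by EC80 TSH (4 nM final) was read by HTRF, with lysate cAMP competing against cAMP-d2 for cryptate antibody after 30 min at room temperature. The cells were transfected HEK293 held in phosphodiesterase inhibitor RO 20-1724 at 70 uM.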

[20] = molecular target: D(1A) dopamine receptor (Homo sapiens) (UniProt P21728); assay: HTS Assay for Allosteric Agonists of the Human D1 Dopamine Receptor: Primary Screen for Potentiators (AID 488982)
Outline: as §1

Measured: Potency

Sequence of M-phase phosphoprotein 8 (Homo sapiens) (Q99549 whole entry, looked up): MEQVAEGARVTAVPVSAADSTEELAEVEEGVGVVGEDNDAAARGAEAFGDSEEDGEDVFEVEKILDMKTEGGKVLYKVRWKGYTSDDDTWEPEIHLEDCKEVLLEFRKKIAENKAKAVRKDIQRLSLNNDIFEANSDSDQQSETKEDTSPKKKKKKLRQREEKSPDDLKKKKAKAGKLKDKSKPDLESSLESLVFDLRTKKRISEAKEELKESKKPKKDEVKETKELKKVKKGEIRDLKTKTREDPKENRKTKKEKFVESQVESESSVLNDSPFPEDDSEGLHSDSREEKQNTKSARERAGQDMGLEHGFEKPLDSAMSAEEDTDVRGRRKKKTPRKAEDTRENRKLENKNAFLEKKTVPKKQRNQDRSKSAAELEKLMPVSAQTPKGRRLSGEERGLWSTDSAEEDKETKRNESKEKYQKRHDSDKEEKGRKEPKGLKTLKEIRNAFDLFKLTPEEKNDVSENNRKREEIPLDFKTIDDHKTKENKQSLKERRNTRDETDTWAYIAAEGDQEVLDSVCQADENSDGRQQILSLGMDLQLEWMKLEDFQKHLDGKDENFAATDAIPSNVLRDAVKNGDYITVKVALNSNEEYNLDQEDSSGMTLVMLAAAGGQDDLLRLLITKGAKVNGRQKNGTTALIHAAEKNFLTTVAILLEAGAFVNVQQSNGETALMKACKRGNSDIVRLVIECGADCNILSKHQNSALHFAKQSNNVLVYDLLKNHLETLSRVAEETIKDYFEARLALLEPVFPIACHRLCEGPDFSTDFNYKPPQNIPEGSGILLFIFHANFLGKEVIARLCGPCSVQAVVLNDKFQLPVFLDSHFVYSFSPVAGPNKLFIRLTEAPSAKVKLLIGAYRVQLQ
Sequence of Transient receptor potential cation channel subfamily V member 1 (Homo sapiens) (Q8NER1 whole entry, looked up): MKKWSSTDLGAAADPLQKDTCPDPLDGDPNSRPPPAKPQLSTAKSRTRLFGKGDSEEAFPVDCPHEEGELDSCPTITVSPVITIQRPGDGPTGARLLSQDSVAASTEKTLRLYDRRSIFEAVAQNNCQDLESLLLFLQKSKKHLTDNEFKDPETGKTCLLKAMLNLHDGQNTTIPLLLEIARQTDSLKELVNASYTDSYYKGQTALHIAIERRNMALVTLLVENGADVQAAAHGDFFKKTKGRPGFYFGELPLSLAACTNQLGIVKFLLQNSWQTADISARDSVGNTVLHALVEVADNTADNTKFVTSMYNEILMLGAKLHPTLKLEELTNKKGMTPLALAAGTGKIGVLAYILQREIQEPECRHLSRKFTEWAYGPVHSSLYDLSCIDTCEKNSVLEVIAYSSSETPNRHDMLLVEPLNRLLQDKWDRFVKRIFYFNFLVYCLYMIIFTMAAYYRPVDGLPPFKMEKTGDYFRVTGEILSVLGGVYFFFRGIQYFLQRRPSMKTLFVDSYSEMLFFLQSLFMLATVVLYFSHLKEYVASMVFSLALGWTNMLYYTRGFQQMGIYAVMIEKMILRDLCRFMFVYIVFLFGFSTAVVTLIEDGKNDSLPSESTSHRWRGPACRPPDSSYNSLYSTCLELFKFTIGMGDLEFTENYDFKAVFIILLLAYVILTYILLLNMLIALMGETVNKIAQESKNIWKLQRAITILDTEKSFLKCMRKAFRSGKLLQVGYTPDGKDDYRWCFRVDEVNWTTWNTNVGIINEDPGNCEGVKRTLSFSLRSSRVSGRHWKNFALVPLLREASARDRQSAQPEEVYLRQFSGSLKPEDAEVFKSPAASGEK
Sequence of Beta-2 adrenergic receptor (Homo sapiens) (P07550 whole entry, looked up): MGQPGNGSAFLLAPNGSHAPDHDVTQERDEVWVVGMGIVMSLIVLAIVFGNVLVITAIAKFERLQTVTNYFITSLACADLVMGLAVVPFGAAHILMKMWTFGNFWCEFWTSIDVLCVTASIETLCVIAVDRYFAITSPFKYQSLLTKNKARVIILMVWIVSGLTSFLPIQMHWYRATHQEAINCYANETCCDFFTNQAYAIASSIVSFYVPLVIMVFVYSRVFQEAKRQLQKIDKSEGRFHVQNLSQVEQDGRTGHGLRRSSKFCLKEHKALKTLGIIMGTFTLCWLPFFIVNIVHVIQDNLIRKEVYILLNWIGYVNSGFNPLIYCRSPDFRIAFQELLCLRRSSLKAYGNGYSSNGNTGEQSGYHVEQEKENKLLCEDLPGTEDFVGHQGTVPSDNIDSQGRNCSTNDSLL
Sequence of D(1A) dopamine receptor (Homo sapiens) (P21728 whole entry, looked up): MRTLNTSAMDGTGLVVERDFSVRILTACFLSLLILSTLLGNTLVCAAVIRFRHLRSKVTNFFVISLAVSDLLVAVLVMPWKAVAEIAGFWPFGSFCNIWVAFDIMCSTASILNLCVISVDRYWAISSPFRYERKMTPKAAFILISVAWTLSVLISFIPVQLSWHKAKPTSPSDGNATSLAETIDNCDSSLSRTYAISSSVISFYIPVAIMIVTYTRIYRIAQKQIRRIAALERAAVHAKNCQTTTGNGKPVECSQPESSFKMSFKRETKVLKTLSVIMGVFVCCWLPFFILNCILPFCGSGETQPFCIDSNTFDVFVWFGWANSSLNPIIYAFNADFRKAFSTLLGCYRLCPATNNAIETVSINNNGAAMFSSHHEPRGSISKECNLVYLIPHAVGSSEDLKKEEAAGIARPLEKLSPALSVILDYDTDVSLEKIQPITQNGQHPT
Sequence of Tumor susceptibility gene 101 protein (Homo sapiens) (Q99816 whole entry, looked up, the tested form may be a part): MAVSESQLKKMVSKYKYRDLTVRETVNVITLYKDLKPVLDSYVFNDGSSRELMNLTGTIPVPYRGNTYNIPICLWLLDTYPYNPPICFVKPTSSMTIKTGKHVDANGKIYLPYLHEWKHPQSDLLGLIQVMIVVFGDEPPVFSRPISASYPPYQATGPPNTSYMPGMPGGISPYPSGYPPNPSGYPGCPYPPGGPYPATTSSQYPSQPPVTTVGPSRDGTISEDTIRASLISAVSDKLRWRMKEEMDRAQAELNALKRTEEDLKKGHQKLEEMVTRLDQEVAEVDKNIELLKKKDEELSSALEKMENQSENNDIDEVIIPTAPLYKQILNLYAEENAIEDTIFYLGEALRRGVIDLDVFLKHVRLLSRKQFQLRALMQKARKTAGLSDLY
Sequence of ATP-dependent 6-phosphofructokinase (Trypanosoma brucei brucei) (O15648 whole entry, looked up): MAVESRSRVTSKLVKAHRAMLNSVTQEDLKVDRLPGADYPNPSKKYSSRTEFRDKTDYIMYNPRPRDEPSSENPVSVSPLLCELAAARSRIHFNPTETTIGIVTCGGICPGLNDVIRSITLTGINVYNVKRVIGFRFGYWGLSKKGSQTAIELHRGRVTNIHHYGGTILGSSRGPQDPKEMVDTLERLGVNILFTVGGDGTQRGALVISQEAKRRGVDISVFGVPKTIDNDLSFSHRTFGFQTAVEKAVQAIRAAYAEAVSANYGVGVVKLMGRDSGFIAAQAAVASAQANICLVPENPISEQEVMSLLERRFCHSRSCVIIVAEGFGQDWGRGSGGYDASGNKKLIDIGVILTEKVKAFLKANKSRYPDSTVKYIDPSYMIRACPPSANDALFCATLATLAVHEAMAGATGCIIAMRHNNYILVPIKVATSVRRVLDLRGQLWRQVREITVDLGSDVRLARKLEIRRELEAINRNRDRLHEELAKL
Sequence of Thioredoxin reductase 1, cytoplasmic (Rattus norvegicus) (O89049 whole entry, looked up): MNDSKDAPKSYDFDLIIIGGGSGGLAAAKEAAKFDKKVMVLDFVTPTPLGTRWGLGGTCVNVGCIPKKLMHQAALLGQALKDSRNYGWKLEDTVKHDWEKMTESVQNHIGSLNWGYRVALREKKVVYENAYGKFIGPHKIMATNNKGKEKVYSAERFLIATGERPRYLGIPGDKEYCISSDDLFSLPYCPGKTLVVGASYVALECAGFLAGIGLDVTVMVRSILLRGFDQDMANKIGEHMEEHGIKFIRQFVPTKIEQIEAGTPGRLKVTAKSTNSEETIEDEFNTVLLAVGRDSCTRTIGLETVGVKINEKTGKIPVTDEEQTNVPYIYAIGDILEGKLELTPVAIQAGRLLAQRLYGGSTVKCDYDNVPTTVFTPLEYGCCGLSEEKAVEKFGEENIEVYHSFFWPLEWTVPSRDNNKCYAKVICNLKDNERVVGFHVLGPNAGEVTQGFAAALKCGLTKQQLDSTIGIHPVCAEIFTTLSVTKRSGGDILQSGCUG
Sequence of Flap endonuclease 1 (Homo sapiens) (P39748 whole entry, looked up): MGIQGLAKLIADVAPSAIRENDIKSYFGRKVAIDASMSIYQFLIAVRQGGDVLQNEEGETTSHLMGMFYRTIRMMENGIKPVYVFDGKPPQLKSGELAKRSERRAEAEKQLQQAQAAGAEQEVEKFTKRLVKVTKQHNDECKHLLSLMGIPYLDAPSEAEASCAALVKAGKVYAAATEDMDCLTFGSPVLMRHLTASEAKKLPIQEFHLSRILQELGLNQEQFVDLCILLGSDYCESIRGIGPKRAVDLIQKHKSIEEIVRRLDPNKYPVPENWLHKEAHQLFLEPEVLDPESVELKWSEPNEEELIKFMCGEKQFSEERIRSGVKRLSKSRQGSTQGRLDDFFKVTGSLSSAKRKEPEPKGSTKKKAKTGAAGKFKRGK
Sequence of Chromobox protein homolog 1 (Homo sapiens) (P83916 whole entry, looked up): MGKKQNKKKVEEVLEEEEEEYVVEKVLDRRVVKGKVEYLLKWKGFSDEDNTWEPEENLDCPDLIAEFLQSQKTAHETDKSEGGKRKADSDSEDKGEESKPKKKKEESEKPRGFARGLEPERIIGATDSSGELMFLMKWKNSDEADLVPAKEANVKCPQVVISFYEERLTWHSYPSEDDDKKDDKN

CCN(CC)CCCC(C)Nc1ccnc2cc(Cl)ccc12 (configuration not stated)
not listed: [18] | [19] | [20]
inactive: all other assays above

CC(C)NCC(O)COc1ccc(COCCOC(C)C)cc1 (configuration not stated)
not listed: [1] | [7] | [13]
inactive: all other assays above

Nc1ncnc2nc(-c3ccc(N4CCOCC4)nc3)cc(-c3cccc(Br)c3)c12
inactive: [3] | [4] | [5] | [7] | [8] | [9] | [12] | [14] | [16] | [17]

CCC(C)N(C)C(=O)c1cc2ccccc2c(-c2ccccc2Cl)n1 (configuration not stated)
not listed: [1] | [8] | [18]
inactive: all other assays above

Cc1[nH]c(=O)c(C#N)cc1-c1ccc2nccn2c1
not listed: [1] | [8] | [18] | [20]
inactive: all other assays above

N[C@@H]1CONC1=O
not listed: [1] | [8] | [13] | [18] | [20]
inactive: all other assays above
